Where “and” joins values, the source holds several entries; their conditions need not be identical. Identical values can stand only once. Inconclusive results are not listed. Entries that show only a call come without a potency. Calls of active or inactive are those of the source. Calls come from the whole dose curve; as a rule, active = well fitted activation curve with a large enough effect in the repeat runs; inconclusive = weak or mixed curves, or effect the other way; inactive = no such curve, though single readings can be large or run the other way.
Potency is the fitted concentration of half-maximal effect.

A short description of the assay: qHTS assay to identify small molecule agonists of the estrogen related receptor signaling pathway with the pleiotropic PPARgamma coactivator (PGC) from Tox21 10K library (AID 1224842). Note: nearly all actives have a fitted effect of over 15% in size. To be noted: PGC/ERR reporter cell line, luciferase ONE-Glo, 18 h; series mostly up to 92.4 µM. The source says:
National Center for Advancing Translational Sciences [NCATS] NIH Chemical Genomics Center [NCGC] U.S. Environmental Protection Agency [EPA] National Institutes of Environmental Health Sciences [NIEHS] National Toxicology Program [NTP] Assay overview: Estrogen related receptors (ERRs), the first orphan nuclear receptors discovered, play an important role in the control of cellular energy metabolism. ERRs are required for high-energy production in response to the environmental challenges. The pleiotropic PPARgamma coactivator (PGC) is a major partner of ERR and a key regulator in energy homeostasis. Together they have been implicated in the etiology of metabolic disorders such as Type 2 diabetes and metabolic syndrome. ERR-alpha was also identified as an adverse marker for breast cancer progression; ERR-alpha-positive tumors have a poor prognosis. To screen and to identify environmental compounds that perturb the PGC/ERR signaling pathways could provide valuable information for potential therapeutic or preventive measures in the treatment of metabolic disease. For identifying PGC/ERR agonists, PGC/ERR cell line (provided by NTP) has been used to screen Tox21 10K library.
Assay Protocol Summary: The PGC/ERR cells were dispensed at 2,000 cells/5 ul/well in 1536-well white plates using a Multidrop dispenser. After the assay plates were incubated at a 37 C/5% CO2 incubator for 6 hours, 23 nL of compounds dissolved in DMSO, positive and negative controls or DMSO only was transferred to the assay plate by a pin tool. The plates were incubated at 37 C for 18 hours. 4 ul/well of One-Glo reagent was added into the assay plates using a Flying Reagent Dispenser. After 30-minute incubation at room temperature, the luminescence intensity in the plates was measured using a ViewLux plate reader.
`N#CCCC(Br)(C#N)CBr` (stereo not given): the Potency entry was “inactive”.
Regarding `C[C@]12Cc3nonc3C[C@@H]1CC[C@@H]1[C@@H]2CC[C@@]2(C)[C@H]1CC[C@]2(C)O`, the Potency result is “inactive”.
Regarding `C[C@@H]1CC[C@@]2(OC1)O[C@H]1[C@@H](O)[C@H]3[C@@H]4CC[C@H]5C[C@@H](O[C@@H]6O[C@H](CO)[C@H](O[C@@H]7O[C@H](CO)[C@@H](O)[C@H](O[C@@H]8OC[C@@H](O)[C@H](O)[C@H]8O)[C@H]7O[C@@H]7O[C@H](CO)[C@@H](O)[C@H](O[C@@H]8O[C@H](CO)[C@@H](O)[C@H](O)[C@H]8O)[C@H]7O)[C@H](O)[C@H]6O)[C@H](O)C[C@]5(C)[C@H]4CC[C@]3(C)[C@H]1[C@@H]2C`, the Potency result was “inactive”.
As for `COc1ccc(/C(=C/C(=O)N2CCOCC2)c2ccc(Cl)cc2)cc1OC`, the Potency result is “inactive”.
The result for `CCC(C)c1cc(C(C)(C)C)cc(-n2nc3ccccc3n2)c1O` (stereo not given) reads “inactive”; that for `CS(=O)(=O)c1ccc(C(=O)C2C(=O)CCCC2=O)c([N+](=O)[O-])c1`, “inactive”; that for `O=c1[nH]c2ccccc2n1C1CCN(CCCC(c2ccc(F)cc2)c2ccc(F)cc2)CC1`, “inactive”.
In the case of `Cc1cc(N=Nc2ccccc2C)ccc1N`, the Potency is 4.33 µM (active) and 2.43 µM (active).
On to `CC(C)(c1ccc(O)c(-c2ccccc2)c1)c1ccc(O)c(-c2ccccc2)c1`, for which the Potency entry is “inactive”.
Then `Oc1cccc(-c2ccccc2)c1`, with “inactive”.
For the molecule `c1ccc(Nc2ccc3ccccc3c2)cc1`, the Potency was 27.1 µM (active) and 30.6 µM (active).
The result for `CCCCOP(=O)(CCCC)OCCCC` reads “inactive”; that for `Oc1ccc(C(=C(Cl)Cl)c2ccc(O)cc2)cc1`, “inactive”; that for `CCC[CH2][Sn]([CH2]CCC)([CH2]CCC)[O]C(=O)c1ccccc1`, “inactive”.
The result for `CC(C)[C@H](C(=O)OC(C#N)c1cccc(Oc2ccccc2)c1)c1ccc(OC(F)F)cc1` (stereo not given in full) reads “inactive”.
`CC(=O)/C=C/c1ccc2c(c1)OCO2`: the Potency entry is “inactive”.
On to `CC[C@H]1C[C@@H]2C[C@H]3c4[nH]c5ccc(OC)cc5c4CCN(C2)[C@@H]13`, for which the Potency entry was “inactive”.
The result for `ClC1=C(Cl)C2(Cl)C3C(Cl)C(Cl)CC3C1(Cl)C2(Cl)Cl` (stereo not given) reads “inactive”.
For `CC(C)CC(C)(c1ccc(O)cc1)c1ccc(O)cc1`, the Potency result is “inactive”.
Turning to `Nc1ccc(Cl)cc1C(=O)c1ccccc1`, the Potency is 54.5 µM (active).
On to `S=C=Nc1cccc2ccccc12`, for which the Potency result is “inactive”.
Then `c1ccc2cc3c(cc2c1)-c1cccc2cccc-3c12`, with “inactive”; and `CCSC(C)CC1CC(=O)C(/C(CC)=N/OC/C=C/Cl)=C(O)C1` (stereo not given), with “inactive”; and `CC(C)Oc1cccc(NC(=O)c2ccccc2C(F)(F)F)c1`, with “inactive”.
Then `Clc1ccc(-c2ccc(Cl)c(Cl)c2Cl)c(Cl)c1Cl`, with “inactive”; and `COc1ccc(N)cc1N`, with “inactive”; and `C[As+](C)(C)CC(=O)[O-]`, with “inactive”.
On to `C=CC(=O)OCC(COC(=O)C=C)(COC(=O)C=C)COC(=O)C=C`, for which the Potency result is “inactive”.
Take `CCOP(=S)(OCC)SCCS(=O)(=O)CC`: the Potency result is “inactive”.
As to `Clc1ccc(C(c2ccc(Cl)cc2)C(Cl)(Cl)Cl)cc1`, the Potency entry is “inactive”.
Regarding `N#CCc1ccc(Cl)cc1`, the Potency result is “inactive”.
`COc1cccc(C(=O)CCN[C@@H](C)[C@H](O)c2ccccc2)c1`: the Potency entry is “inactive”.
For `N#Cc1ccccc1N`, the Potency entry was “inactive”.
For `CCS(=O)(=O)c1cccnc1S(=O)(=O)NC(=O)Nc1nc(OC)cc(OC)n1`, the Potency entry was “inactive”.
`CCOc1cc(C(C)(C)C)ccc1C1COC(c2c(F)cccc2F)=N1` (stereo not given): the Potency entry is “inactive”.
Turning to `Oc1ccc(C2(c3ccc(O)cc3)c3ccccc3-c3ccccc32)cc1`, the Potency result is “inactive”.
The result for `ClCCN1CCOCC1` reads “inactive”.
Then `Clc1ccc(-c2ccccc2)cc1`, with “inactive”; and `CC[C@H](C)[C@H]1O[C@]2(C=C[C@@H]1C)C[C@@H]1C[C@@H](C/C=C(\C)[C@@H](O[C@H]3C[C@H](OC)[C@@H](O[C@H]4C[C@H](OC)[C@@H](O)[C@H](C)O4)[C@H](C)O3)[C@@H](C)/C=C/C=C3\CO[C@@H]4[C@H](O)C(C)=C[C@@H](C(=O)O1)[C@]34O)O2`, with “inactive”.
Regarding `O=C(Nc1ccc2[nH]ccc2c1)c1cc2cc(F)ccc2n1Cc1cccc(F)c1`, the Potency is 2.73 µM (active).
